Assay results taken from PubChem BioAssay (NCATS).
Inconclusive results are not listed. A number with no mark means an inactive call. Active and inactive are the calls of the source. Calls follow the shape of the dose curve; as a rule, active = well fitted cell-killing curve with a large enough effect; inconclusive = small, poorly fitted or top-dose-only effect, or effect the other way; inactive = no such curve, though single readings can be large or run the other way.

test: Quantitative High-Throughput drug screen in 47 multiple myeloma cell lines against the NCATS MIPE library collection: KMS11_JCRBsus cell viability assay (AID 1919873); conditions: KMS11 myeloma viability, CellTiter-Glo ATP luminescence, 48 h; series mostly up to 45.8 µM; viability (% of control): at the top concentration; also: nearly all actives have a fitted effect of over 50% in size;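 as to viability (% of control): 100% = DMSO-only wells and 0% = media-only wells without cells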
How it was run: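 Cells were exposed to library compounds for 48 hours, after which ATP was measured by CellTiter-Glo. Signal was taken as median relative luminescence units.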
Potency is read from the fitted curve at half-maximal effect.

SMILES | Potency | viability (% of control)
C=CCNc1c(O)cc2c(O)c1C[C@@H](C)C[C@H](OC)[C@@H](O)[C@@H](C)C=C(C)[C@H](OC(N)=O)[C@@H](OC)C=CC=C(C)C(=O)N2 | 0.0469 µM (active) | –
NC1=N[C@H]2[C@H](CS[C@H]2CCCCC(=O)O)N1 | – | 112% [at 23.2 µM]
Nc1ccn(C2CO[C@H](CO)O2)c(=O)n1 (stereo partly specified) | – | 103%
CCN(CC)Cc1ccc2cc(COC(=O)Nc3ccc(C(=O)NO)cc3)ccc2c1 | 0.526 µM (active) | –
O=C(Nc1cccc(Nc2ncc(Br)c(NCCc3cnc[nH]3)n2)c1)N1CCCC1 | 8.33 µM (active) | –
Oc1ccc([C@@H]2Oc3ccc(O)cc3[C@@H]3CCC[C@@H]32)cc1 | 7.43 µM (active) | –
C=CC(=O)Nc1cccc(Nc2nc(NC3CCC(N(C)C)CC3)nc3c2ncn3C(C)C)c1 (stereo unspecified) | 0.372 µM (active) | –
O=c1ccn([C@@H]2O[C@H](CO)[C@H](O)[C@@H]2F)c(=O)[nH]1 | – | 116%
CCOc1cc2ncc(C#N)c(Nc3ccc(OCc4ccccn4)c(Cl)c3)c2cc1NC(=O)C=CCN(C)C | 14.8 µM (active) | –
CCN1CCN(C(=O)N[C@H](C(=O)N[C@@H]2C(=O)N3C(C(=O)O)=C(CSc4nnnn4C)CS[C@@H]23)c2ccc(O)cc2)C(=O)C1=O | – | 106% [at 15.3 µM]
CC1(C)O[C@@H]2C[C@H]3[C@@H]4CCC5=CC(=O)C=C[C@]5(C)[C@@H]4[C@@H](O)C[C@]3(C)[C@]2(C(=O)CO)O1 | 0.0332 µM (active) | –
O=C(Nc1cc2cc[nH]c2cn1)c1ccccc1 | 11.8 µM (active) | –
CC(C)N(CC[C@H](c1ccccc1)c1cc(CO)ccc1O)C(C)C | – | 87.5%
N=c1ccn2c(n1)O[C@H]1[C@@H](O)[C@@H](CO)O[C@H]12 | 0.469 µM (active) | –
C[C@H]1C[C@H]2[C@@H]3CCC4=CC(=O)C=C[C@]4(C)[C@@H]3C(=O)C[C@]2(C)[C@@]1(O)C(=O)CO | – | 101%
C#Cc1cccc(Nc2ncnc3cc(OCCOC)c(OCCO)cc23)c1 | 8.33 µM (active) | –
C=C1C(=O)O[C@H]2[C@@H]1CCC(C)=CCC[C@@]1(C)O[C@@H]21 | 3.32 µM (active) | –
CCc1nc(-c2cccc(C)c2)c(-c2ccnc(NC(=O)c3ccccc3)c2)s1 | 20.9 µM (active) | –

SMILES | Potency | viability (% of control)
NC(=O)N1CCC(CC(=O)N2CCC([C@H]3c4ncc(Br)cc4CCc4cc(Cl)cc(Br)c43)CC2)CC1 | 10.5 µM (active) | –
COC(=O)[C@H](CCCN=C(N)N)NS(=O)(=O)c1ccc(C)cc1 | – | 109%
COC(=O)C1C2CC3c4[nH]c5cc(OC)ccc5c4CCN3CC2CC(OC(=O)c2cc(OC)c(OC)c(OC)c2)C1OC (stereo unspecified) | 29.6 µM (active) | –
CC(=O)O[C@H]1C[C@@H]2CC[C@H]3[C@H]4C[C@H]([N+]5(C)CCCCC5)[C@@H](OC(C)=O)[C@@]4(C)CC[C@@H]3[C@@]2(C)C[C@H]1[N+]1(C)CCCCC1 | – | 106%
C[C@@H](Oc1ccc2[nH]nc(C=Cc3cnn(CCO)c3)c2c1)c1c(Cl)cncc1Cl | 0.148 µM (active) | –
O=C(NC1CC1)c1cccc(-c2ccc3c(NC(=O)C4CC4)n[nH]c3c2)c1 | 7.43 µM (active) | –
O=C(O)C[C@H](O)C[C@H](O)C=Cc1c(C2CC2)nc2ccccc2c1-c1ccc(F)cc1 | 7.43 µM (active) | –
CCCCOc1ccc(C(=O)Nc2ccc(F)cc2F)cc1 | – | 107%
C[C@H]1COc2c(N3CCN(C)CC3)c(F)cc3c(=O)c(C(=O)O)cn1c23 | – | 77.6%
CC(C=CC(=O)NO)=C[C@@H](C)C(=O)c1ccc(N(C)C)cc1 | 0.235 µM (active) | –
CCOC(=O)[C@@H](N)Cc1ccc(-c2cc(O[C@H](c3ccc(Cl)cc3-n3ccc(C)n3)C(F)(F)F)nc(N)n2)cc1 | 16.6 µM (active) | –
CC(C)n1cnc2c(NCCc3ccc(O)cc3)nc(-c3csc4ccccc34)nc21 | 18.7 µM (active) | –
Oc1cc(-c2nc(-c3ccccc3)[nH]c2-c2ccncc2)ccc1Cl | 14.8 µM (active) | –
CCCCCCCCc1ccc(CCC(N)(CO)CO)cc1 | 7.43 µM (active) | –
CC(Cc1ccc(O)c(O)c1)(NN)C(=O)O (stereo unspecified) | 26.4 µM (active) | –
O=C(O)CCCCCC(=O)NN=C1CCCC1 | – | 127%
Cc1cnn(C)c1C(=O)Nc1cc(Nc2ccc3c(C=Cc4ccccn4)n[nH]c3c2)ccc1F | 11.8 µM (active) | –
C=CC[C@@H]1C=C(C)C[C@H](C)C[C@H](OC)[C@H]2O[C@@](O)(C(=O)C(=O)N3CCCC[C@H]3C(=O)O[C@H](C(C)=C[C@@H]3CC[C@H](O)[C@H](OC)C3)[C@@H](C)[C@@H](O)CC1=O)[C@@H](C)C[C@@H]2OC | 0.833 µM (active) | –
